Source: PubChem BioAssay AID1159580 (chemical genetic matrix, 2015)
About 2,000 (36%) of roughly 5,500 compounds were called active. About 18% were inconclusive and are not listed. No stated cut-off is given here; in the data, active means normalized growth mostly below about 0.91 (no sharp cut-off); inconclusive means no clear call, values can overlap the other calls; inactive means mostly above about 0.92. Some of the results follow.

Assay: chemical genetic growth profiling, strain panel (AID 1159580);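 further: tested at 20 µM; growth read once vehicle control cultures reached saturation at 30 °C; 1 = growth at the plate median or of vehicle wells; lower values mean less growth of the strain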
Details: growth OD

Measured: normalized growth

OC1=Cc2c(O)cc(O)cc2OC1(O)c1ccc(O)c(O)c1 (stereo not drawn)
inactive: S. cerevisiae deletion strains, locus YBR021W, strain FUR4, hits give low values 1.06 | S. cerevisiae deletion strains, locus YBR229C, strain ROT2, hits give low values 1 | S. cerevisiae deletion strains, locus YCL029C, strain bik1, hits give low values 0.997 | S. cerevisiae deletion strains, locus YDL035C, strain GPR1, hits give low values 1.02 | S. cerevisiae deletion strains, locus YDL074C, strain BRE1, hits give low values 0.962 | S. cerevisiae deletion strains, locus YDL101C, strain DUN1, hits give low values 0.99 | S. cerevisiae deletion strains, locus YDL134C, strain PPH21, hits give low values 0.975 | S. cerevisiae deletion strains, locus YDL185W, strain tfp1, hits give low values 0.96 | S. cerevisiae deletion strains, locus YDL192W, strain arf1, hits give low values 1 | S. cerevisiae deletion strains, locus YDR101C, strain arx1, hits give low values 1.03 | S. cerevisiae deletion strains, locus YDR162C, strain NBP2, hits give low values 0.956 | S. cerevisiae deletion strains, locus YDR318W, strain mcm21, hits give low values 1 | S. cerevisiae deletion strains, locus YDR388W, hits give low values 0.994 | S. cerevisiae deletion strains, locus YDR502C, strain sam2, hits give low values 1.01 | S. cerevisiae deletion strains, locus YER110C, hits give low values 0.993 | S. cerevisiae deletion strains, locus YER155C, strain BEM2, hits give low values 1.02 | S. cerevisiae deletion strains, locus YER167W, strain BCK2, hits give low values 1.01 | S. cerevisiae deletion strains, locus YGL078C, strain dbp3, hits give low values 0.972 | S. cerevisiae deletion strains, locus YGL086W, strain mad1, hits give low values 0.997 | S. cerevisiae deletion strains, locus YGL248W, strain PDE1, hits give low values 0.979 | S. cerevisiae deletion strains, locus YGR078C, strain PAC10, hits give low values 0.962 | S. cerevisiae deletion strains, locus YGR135W, strain pre9, hits give low values 0.972 | S. cerevisiae deletion strains, locus YGR252W, strain gcn5, hits give low values 1.1 | S. cerevisiae deletion strains, locus YHR030C, strain SLT2, hits give low values 0.984 | S. cerevisiae deletion strains, locus YHR079C, strain IRE1 (second series), hits give low values 0.995 | S. cerevisiae deletion strains, locus YHR094C, strain hxt1, hits give low values 0.995 | S. cerevisiae deletion strains, locus YHR129C, strain ARP1, hits give low values 0.985 | S. cerevisiae deletion strains, locus YHR200W, strain rpn10, hits give low values 0.997 | S. cerevisiae deletion strains, locus YIL066C, strain RNR3, hits give low values 0.991 | S. cerevisiae deletion strains, locus YIL073C, strain SPO22, hits give low values 0.972 | S. cerevisiae deletion strains, locus YIL125W, strain kgd1, hits give low values 0.989 | S. cerevisiae deletion strains, locus YIR030C, strain dcg1, hits give low values 0.989 | S. cerevisiae deletion strains, locus YJL095W, strain BCK1, hits give low values 0.965 | S. cerevisiae deletion strains, locus YJL134W, strain LCB3, hits give low values 0.997 | S. cerevisiae deletion strains, locus YJL168C, strain set2, hits give low values 0.991 | S. cerevisiae deletion strains, locus YJL187C, strain SWE1 (second series), hits give low values 0.966 | S. cerevisiae deletion strains, locus YKL009W, strain mrt4, hits give low values 0.997 | S. cerevisiae deletion strains, locus YKL068W, hits give low values 0.981 | S. cerevisiae deletion strains, locus YKL085W, strain MDH1 (second series), hits give low values 0.986 | S. cerevisiae deletion strains, locus YKL085W, strain MDH1, hits give low values 0.986 | S. cerevisiae deletion strains, locus YKL190W, strain CNB1, hits give low values 0.992 | S. cerevisiae deletion strains, locus YKR001C, strain vps1, hits give low values 1 | S. cerevisiae deletion strains, locus YLR039C, strain RIC1, hits give low values 1 | S. cerevisiae deletion strains, locus YLR058C, strain SHM2, hits give low values 0.984 | S. cerevisiae deletion strains, locus YLR102C, strain apc9, hits give low values 0.993 | S. cerevisiae deletion strains, locus YLR268W, strain sec22, hits give low values 1.02 | S. cerevisiae deletion strains, locus YLR342W, strain FKS1 (second series), hits give low values 0.935 | S. cerevisiae deletion strains, locus YLR371W, strain rom2, hits give low values 0.975 | S. cerevisiae deletion strains, locus YLR418C, strain cdc73, hits give low values 1.02 | S. cerevisiae deletion strains, locus YML016C, strain PPZ1, hits give low values 0.972 | S. cerevisiae deletion strains, locus YML032C, strain rad52, hits give low values 1.02 | S. cerevisiae deletion strains, locus YML124C, strain tub3, hits give low values 1 | S. cerevisiae deletion strains, locus YMR078C, strain ctf18, hits give low values 0.99 | S. cerevisiae deletion strains, locus YMR223W, strain ubp8, hits give low values 0.987 | S. cerevisiae deletion strains, locus YMR307W, strain GAS1, hits give low values 0.971 | S. cerevisiae deletion strains, locus YNL067W, strain RPL9B, hits give low values 0.967 | S. cerevisiae deletion strains, locus YNL153C, strain GIM3, hits give low values 0.964 | S. cerevisiae deletion strains, locus YNL233W, strain BNI4, hits give low values 0.998 | S. cerevisiae deletion strains, locus YNL250W, strain rad50, hits give low values 0.97 | S. cerevisiae deletion strains, locus YNL271C, strain bni1, hits give low values 0.978 | S. cerevisiae deletion strains, locus YNL298W, strain CLA4, hits give low values 0.986 | S. cerevisiae deletion strains, locus YNL307C, strain MCK1, hits give low values 0.999 | S. cerevisiae deletion strains, locus YNR052C, strain pop2, hits give low values 0.981 | S. cerevisiae deletion strains, locus YOL006C, strain TOP1, hits give low values 0.945 | S. cerevisiae deletion strains, locus YOL012C, strain htz1 0.48 | S. cerevisiae deletion strains, locus YOL147C, strain pex11, hits give low values 1.01 | S. cerevisiae deletion strains, locus YOR061W, strain CKA2, hits give low values 0.987 | S. cerevisiae deletion strains, locus YOR069W, strain VPS5, hits give low values 0.988 | S. cerevisiae deletion strains, locus YOR136W, strain idh2, hits give low values 1 | S. cerevisiae deletion strains, locus YOR144C, strain elg1, hits give low values 0.996 | S. cerevisiae deletion strains, locus YOR184W, strain ser1, hits give low values 1.05 | S. cerevisiae deletion strains, locus YOR316C, strain cot1, hits give low values 0.984 | S. cerevisiae deletion strains, locus YPR119W, strain clb2, hits give low values 0.995 | S. cerevisiae deletion strains, locus YPR141C, strain kar3, hits give low values 0.974 | S. cerevisiae deletion strains, locus YPR163C, strain tif3, hits give low values 0.999 | S. cerevisiae deletion strains, locus YPR167C, strain met16, hits give low values 0.999 | S. cerevisiae deletion strains, strain wtn01, hits give low values 1.01 | S. cerevisiae strains, strain wild type, hits give low values 0.998
